Laboratory results published in the supplement of paper PMC11732987, “Enantioselective OTUD7B fragment discovery through chemoproteomics screening and high-throughput optimisation” (Communications Chemistry, 2025).

Tests used:
Assay in all cases: log2 ratio of Biotin-Ahx-Ub-VS probe labelling (fragment/DMSO); higher = less target engagement (more negative = stronger competition), active = hit call of the paper (q ≤ 0.05, log2 ratio ≤ -1)
Conditions in all cases: compound concentration: 200 uM; treatment time: 3 h
USP42 = molecular target: T1, USP42 (UniProt Q9H9J4)
T1 sequence (whole entry): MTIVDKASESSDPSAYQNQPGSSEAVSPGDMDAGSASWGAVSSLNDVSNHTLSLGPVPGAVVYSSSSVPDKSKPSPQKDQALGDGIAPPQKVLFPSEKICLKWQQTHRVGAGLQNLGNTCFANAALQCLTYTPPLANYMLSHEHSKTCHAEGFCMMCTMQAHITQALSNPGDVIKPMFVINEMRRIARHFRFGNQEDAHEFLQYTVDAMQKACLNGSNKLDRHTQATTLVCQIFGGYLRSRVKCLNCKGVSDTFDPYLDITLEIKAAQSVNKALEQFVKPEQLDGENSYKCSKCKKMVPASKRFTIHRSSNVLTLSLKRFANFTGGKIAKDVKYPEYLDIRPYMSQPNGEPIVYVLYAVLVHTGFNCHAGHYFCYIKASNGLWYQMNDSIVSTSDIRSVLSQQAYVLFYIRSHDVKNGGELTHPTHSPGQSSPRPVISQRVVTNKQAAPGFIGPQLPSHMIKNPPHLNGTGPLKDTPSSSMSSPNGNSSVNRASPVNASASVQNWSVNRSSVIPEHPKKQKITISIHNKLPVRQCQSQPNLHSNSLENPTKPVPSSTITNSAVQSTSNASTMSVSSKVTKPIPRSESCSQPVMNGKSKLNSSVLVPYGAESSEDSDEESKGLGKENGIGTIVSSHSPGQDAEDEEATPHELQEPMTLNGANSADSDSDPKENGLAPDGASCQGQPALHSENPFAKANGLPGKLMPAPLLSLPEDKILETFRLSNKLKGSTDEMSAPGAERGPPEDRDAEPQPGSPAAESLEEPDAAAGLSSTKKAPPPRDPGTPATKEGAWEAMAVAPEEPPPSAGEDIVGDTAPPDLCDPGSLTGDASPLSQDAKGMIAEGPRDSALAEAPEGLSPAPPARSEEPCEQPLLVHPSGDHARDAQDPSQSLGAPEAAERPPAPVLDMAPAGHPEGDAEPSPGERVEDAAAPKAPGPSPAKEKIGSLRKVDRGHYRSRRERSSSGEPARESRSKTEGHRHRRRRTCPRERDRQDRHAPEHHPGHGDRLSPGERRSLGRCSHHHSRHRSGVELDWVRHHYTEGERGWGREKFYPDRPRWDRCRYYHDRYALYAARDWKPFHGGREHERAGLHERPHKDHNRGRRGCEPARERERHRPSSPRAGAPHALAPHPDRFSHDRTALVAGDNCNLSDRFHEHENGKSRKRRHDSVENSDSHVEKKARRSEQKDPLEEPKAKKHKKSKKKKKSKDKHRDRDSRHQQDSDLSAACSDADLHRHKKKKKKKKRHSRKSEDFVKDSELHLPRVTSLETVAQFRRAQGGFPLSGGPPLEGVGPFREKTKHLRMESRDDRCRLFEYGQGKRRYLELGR
How it was run: (§1)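 Labelled DUBs from HEK293T lysate were NeutrAvidin-enriched, digested with LysC and trypsin, and run by diaPASEF LC-MS/MS. Before that, each 495 µg sample in Tris/CHAPS/IGEPAL buffer with protease inhibitors was treated in triplicate with fragment at 200 µM or vehicle for 3 h, then with Biotin-Ahx-Ub-VS at 0.5 µM final for 1 h. Values are average log2 ratios of fragment over vehicle by unpaired t-test, based on global-median-normalised Spectronaut label-free quantities from proteins with ≥2 unique peptides.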

USP46 = USP46 (UniProt P62068)
USP46, sequence (P62068 whole entry): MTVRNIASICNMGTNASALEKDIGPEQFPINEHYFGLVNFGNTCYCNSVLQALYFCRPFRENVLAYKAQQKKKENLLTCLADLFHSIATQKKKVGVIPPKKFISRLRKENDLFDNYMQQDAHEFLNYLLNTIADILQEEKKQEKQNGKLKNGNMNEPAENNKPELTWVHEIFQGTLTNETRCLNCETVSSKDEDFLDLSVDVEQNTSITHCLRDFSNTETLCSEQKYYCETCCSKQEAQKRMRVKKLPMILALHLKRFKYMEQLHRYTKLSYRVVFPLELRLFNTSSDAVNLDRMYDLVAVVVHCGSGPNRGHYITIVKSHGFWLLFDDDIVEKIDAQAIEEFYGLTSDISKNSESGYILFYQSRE
How it was run: as §1

USP47 = molecular target: T2, USP47 (UniProt Q96K76)
T2 sequence (whole entry): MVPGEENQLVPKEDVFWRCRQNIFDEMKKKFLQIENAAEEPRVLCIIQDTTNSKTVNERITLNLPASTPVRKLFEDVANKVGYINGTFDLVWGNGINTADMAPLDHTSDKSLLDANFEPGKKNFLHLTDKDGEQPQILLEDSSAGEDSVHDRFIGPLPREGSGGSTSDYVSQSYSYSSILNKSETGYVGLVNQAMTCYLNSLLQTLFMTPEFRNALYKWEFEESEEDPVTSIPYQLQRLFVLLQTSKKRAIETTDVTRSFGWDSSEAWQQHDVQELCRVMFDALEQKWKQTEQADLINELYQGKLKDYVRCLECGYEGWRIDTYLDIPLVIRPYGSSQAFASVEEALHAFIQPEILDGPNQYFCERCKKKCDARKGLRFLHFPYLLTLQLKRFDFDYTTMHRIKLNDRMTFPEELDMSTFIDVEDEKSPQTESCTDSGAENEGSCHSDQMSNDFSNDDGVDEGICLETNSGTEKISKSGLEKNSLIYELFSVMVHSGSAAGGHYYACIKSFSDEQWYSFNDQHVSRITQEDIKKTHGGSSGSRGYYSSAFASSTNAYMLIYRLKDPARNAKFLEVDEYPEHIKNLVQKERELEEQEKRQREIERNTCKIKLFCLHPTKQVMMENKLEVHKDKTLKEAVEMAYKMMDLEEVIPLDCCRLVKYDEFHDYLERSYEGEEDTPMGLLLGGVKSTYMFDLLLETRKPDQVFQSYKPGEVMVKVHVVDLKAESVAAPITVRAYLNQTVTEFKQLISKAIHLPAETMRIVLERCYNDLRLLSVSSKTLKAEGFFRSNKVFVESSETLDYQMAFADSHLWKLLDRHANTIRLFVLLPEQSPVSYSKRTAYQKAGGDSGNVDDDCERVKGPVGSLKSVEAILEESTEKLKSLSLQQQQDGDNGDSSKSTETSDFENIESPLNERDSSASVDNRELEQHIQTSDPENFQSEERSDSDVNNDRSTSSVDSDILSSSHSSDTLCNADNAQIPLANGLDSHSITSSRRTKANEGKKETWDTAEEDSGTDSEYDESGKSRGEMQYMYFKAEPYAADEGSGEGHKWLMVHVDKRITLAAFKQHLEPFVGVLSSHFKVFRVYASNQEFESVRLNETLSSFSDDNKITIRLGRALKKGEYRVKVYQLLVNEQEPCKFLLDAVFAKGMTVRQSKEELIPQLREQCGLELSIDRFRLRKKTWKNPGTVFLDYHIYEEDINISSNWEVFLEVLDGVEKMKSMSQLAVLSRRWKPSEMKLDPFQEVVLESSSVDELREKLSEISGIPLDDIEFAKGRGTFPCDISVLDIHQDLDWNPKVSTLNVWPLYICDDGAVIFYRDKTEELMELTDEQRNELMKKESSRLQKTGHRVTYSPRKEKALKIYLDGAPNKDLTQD
How it was run: as §1

USP48 = molecular target: T3, USP48 (UniProt Q86UV5)
T3 sequence (whole entry): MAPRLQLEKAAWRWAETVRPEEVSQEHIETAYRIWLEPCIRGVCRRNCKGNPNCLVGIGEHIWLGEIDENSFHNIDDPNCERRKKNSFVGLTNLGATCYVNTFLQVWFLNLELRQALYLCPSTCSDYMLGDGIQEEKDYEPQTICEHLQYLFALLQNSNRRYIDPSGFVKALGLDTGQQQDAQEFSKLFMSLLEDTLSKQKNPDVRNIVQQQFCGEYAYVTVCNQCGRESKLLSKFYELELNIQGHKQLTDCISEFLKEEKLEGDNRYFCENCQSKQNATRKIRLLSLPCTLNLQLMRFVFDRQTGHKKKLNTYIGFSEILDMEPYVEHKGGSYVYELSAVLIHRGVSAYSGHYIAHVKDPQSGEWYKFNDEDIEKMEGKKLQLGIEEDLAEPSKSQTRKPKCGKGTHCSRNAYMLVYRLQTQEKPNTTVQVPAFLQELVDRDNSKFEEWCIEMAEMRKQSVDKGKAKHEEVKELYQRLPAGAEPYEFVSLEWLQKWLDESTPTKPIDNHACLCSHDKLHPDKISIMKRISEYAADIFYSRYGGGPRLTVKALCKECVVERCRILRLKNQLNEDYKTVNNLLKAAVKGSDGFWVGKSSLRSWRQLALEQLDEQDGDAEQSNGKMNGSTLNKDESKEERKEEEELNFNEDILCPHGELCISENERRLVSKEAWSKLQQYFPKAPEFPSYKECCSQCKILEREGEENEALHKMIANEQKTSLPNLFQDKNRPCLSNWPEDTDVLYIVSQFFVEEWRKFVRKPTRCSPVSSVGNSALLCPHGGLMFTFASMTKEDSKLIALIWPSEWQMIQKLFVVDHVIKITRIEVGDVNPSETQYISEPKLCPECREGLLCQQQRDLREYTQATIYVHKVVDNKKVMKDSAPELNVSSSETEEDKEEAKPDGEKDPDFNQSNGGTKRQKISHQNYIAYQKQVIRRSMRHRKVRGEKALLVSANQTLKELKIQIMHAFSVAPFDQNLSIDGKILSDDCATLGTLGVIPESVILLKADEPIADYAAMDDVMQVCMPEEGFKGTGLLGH
How it was run: as §1

USP5 = molecular target: T4, USP5 (UniProt P45974)
T4 sequence (whole entry): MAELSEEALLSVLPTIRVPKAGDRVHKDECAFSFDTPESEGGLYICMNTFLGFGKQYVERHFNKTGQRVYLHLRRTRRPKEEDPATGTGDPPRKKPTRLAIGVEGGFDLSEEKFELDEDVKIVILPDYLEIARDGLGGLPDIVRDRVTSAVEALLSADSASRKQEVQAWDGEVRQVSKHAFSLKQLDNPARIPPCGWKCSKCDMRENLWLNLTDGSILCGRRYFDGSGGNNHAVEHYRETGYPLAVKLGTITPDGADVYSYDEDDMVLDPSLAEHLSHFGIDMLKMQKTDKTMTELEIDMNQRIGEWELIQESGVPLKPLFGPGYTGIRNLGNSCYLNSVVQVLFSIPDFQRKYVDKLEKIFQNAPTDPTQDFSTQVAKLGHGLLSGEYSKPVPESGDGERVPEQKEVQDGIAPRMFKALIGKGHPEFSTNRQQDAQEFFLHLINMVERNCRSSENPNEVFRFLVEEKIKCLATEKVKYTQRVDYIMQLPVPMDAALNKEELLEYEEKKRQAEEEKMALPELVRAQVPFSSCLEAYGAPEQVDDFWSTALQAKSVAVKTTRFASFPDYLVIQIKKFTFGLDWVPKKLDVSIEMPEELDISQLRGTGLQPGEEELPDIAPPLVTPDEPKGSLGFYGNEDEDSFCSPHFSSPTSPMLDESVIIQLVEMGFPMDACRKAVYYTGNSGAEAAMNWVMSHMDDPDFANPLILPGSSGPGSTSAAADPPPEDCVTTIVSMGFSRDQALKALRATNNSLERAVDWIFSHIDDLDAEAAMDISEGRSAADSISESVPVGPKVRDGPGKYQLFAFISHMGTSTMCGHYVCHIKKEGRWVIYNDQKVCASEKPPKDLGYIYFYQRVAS
How it was run: as §1

USP54 = USP54 (UniProt Q70EL1)
USP54, sequence (Q70EL1 whole entry): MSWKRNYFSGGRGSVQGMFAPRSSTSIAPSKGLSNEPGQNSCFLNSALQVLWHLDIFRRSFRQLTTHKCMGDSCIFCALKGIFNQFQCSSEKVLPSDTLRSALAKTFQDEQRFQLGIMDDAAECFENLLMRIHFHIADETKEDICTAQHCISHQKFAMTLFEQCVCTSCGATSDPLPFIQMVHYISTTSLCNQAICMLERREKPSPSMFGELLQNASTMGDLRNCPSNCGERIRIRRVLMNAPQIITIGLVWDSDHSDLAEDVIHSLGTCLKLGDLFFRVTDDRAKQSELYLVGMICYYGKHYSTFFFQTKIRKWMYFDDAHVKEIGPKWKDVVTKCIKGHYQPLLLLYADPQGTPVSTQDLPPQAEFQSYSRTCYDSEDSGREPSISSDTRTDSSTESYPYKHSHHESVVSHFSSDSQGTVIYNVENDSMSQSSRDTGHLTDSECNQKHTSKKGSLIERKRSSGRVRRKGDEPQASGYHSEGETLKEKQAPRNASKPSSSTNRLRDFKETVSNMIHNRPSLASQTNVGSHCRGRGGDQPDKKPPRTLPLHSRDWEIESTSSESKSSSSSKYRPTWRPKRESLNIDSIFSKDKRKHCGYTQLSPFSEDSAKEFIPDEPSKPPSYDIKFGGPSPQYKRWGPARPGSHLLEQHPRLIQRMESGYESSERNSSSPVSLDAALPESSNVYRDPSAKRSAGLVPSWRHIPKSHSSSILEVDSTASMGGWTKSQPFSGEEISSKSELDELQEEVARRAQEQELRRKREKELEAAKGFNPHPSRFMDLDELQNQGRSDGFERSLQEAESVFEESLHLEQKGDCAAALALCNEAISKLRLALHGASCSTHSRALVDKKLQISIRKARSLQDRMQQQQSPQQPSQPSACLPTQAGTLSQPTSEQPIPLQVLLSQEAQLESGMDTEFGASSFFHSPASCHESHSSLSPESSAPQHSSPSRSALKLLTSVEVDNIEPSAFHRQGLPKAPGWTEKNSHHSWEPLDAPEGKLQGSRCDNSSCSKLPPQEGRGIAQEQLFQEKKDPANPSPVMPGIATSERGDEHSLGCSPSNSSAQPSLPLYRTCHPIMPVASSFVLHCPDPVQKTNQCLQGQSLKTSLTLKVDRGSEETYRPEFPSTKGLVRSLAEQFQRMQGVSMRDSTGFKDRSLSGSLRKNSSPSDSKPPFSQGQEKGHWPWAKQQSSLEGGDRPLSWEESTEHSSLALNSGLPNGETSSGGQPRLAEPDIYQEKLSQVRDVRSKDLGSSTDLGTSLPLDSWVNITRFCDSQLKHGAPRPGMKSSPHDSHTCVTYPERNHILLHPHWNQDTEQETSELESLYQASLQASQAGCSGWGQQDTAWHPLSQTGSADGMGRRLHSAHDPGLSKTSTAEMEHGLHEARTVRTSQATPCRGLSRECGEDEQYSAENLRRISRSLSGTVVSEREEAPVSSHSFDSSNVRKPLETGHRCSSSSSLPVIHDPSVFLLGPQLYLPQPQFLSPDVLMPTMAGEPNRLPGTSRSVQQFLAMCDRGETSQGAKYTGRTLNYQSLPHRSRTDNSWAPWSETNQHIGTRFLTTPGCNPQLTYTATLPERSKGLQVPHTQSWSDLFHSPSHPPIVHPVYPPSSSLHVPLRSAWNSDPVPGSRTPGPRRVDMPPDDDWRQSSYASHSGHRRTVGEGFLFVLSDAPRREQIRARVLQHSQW
How it was run: as §1

USP7 = USP7 (UniProt Q93009)
USP7, sequence (Q93009 whole entry, looked up): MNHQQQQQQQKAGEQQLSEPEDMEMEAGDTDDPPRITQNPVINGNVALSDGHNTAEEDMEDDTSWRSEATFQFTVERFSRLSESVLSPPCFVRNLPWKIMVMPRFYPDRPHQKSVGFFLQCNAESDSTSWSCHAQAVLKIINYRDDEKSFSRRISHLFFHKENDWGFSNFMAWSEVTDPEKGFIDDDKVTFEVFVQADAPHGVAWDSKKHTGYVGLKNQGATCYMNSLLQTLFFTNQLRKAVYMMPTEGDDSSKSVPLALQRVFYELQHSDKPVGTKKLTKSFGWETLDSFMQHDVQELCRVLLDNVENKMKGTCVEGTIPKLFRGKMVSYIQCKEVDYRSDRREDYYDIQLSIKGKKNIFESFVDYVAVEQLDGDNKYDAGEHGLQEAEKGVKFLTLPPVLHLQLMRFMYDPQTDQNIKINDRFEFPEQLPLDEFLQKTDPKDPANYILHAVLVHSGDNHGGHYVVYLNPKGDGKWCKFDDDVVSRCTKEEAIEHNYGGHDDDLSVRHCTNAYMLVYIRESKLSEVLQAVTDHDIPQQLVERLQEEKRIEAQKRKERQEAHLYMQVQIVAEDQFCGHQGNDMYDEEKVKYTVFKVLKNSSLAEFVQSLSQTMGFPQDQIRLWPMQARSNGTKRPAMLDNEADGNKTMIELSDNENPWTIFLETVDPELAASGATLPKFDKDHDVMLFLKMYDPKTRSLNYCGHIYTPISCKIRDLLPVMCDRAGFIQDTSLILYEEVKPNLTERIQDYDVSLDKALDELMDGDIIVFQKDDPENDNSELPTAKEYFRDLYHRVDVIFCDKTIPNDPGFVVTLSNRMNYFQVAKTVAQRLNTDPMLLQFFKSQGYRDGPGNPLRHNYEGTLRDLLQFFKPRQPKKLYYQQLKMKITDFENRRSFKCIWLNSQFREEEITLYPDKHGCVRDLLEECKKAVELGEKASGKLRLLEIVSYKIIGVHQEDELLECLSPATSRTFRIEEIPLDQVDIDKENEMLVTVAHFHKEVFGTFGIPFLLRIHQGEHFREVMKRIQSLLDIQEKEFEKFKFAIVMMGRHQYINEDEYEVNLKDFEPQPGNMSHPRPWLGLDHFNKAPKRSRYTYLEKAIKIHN
How it was run: as §1

USP8 = molecular target: T5, USP8 (UniProt P40818)
T5 sequence (whole entry): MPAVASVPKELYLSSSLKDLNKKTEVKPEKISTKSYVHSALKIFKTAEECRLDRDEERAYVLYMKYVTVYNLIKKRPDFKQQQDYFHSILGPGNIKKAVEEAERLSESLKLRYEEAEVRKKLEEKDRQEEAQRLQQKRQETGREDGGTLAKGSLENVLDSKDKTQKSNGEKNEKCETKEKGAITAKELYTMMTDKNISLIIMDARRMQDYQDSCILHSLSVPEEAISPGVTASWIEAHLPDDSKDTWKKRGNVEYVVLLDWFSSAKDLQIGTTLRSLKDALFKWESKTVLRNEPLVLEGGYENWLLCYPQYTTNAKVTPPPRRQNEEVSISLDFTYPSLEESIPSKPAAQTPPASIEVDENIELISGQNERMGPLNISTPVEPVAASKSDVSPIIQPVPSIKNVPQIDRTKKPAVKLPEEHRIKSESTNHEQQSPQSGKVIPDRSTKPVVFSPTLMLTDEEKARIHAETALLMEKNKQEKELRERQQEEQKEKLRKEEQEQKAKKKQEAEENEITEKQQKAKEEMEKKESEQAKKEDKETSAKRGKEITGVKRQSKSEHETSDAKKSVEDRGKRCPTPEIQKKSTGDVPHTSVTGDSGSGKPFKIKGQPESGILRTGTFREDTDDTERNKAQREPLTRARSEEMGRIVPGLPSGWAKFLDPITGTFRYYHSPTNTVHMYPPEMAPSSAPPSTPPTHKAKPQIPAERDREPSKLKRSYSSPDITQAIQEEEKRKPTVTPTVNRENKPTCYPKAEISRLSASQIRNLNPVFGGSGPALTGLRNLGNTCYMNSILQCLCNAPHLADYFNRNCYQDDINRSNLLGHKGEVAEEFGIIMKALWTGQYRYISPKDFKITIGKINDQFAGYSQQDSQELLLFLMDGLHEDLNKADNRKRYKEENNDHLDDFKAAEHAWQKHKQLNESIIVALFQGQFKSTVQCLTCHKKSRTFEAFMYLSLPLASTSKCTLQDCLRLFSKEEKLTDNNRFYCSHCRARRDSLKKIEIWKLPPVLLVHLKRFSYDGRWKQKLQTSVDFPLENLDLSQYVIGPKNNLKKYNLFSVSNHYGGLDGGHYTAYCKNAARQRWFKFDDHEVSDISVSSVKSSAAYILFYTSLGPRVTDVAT
How it was run: as §1

USP9X = USP9X (UniProt Q93008)
How it was run: as §1

UniProt O00487 = molecular target: UniProt O00487
UniProt O00487, sequence (O00487 whole entry): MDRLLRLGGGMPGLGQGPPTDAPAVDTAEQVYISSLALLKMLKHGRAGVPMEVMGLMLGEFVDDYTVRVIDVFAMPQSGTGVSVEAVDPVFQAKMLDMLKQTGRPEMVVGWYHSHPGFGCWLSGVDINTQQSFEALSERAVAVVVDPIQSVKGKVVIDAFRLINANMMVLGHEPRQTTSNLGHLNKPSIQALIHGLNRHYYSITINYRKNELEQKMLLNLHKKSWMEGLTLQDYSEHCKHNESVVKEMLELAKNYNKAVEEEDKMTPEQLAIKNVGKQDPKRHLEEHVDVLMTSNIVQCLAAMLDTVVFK
How it was run: as §1

Measured: log2 ratio of Biotin-Ahx-Ub-VS probe labelling

Cc1nc(CNC(=O)CCl)c2ccccn12.Cl
inactive: USP42 0.298 | USP46 0.0871 | USP47 -0.0462 | USP48 0.164 | USP5 0.133 | USP54 -0.0547 | USP7 -0.157 | USP8 -0.312 | USP9X -0.222 | UniProt O00487 0.0442
